# Compound activity as filed in PubChem BioAssay.
# Myeloid diff 2: promotes myeloid progenitor differentiation. ER-HoxA9 myeloid progenitors, lysozyme-GFP differentiation, flow cytometry. calls only at 10 µM. 1% of 360,000 active;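 active means normalized GFP-positive differentiation at or above the plate's own cutoff, the solvent-only control mean plus 3 SD; inconclusive means no clear call, values can overlap the other calls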;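 further: cells exposed to compound for four days before flow analysis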
# MPTP block: blocks calcium-induced mitochondrial swelling. isolated mouse mitochondria, Ca2+ swelling absorbance, 30 min. inhibition, % at 10 µM. 1.4% of 360,000 active;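 active means inhibition of 50% or more, scaled per plate between neutral and stimulator controls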;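 further: 0% = DMSO wells given calcium and 100% = 1 mM EGTA wells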
# FAS TE block: blocks the thioesterase domain of human fatty acid synthase. P49327. recombinant FAS-TE, OMFH fluorogenic substrate, fluorescence endpoint. inhibition, % at 15 µM. 0.67% of 360,000 active. AID 602261;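 active means compounds whose normalised, plate-corrected inhibition of enzyme fluorescence in the single-dose primary screen is 50% or more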;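 further: 0% = DMSO with enzyme and 100% = substrate without enzyme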
# rCAG RNA binder: molecules binding r(CAG) RNA repeats; inhibition, % at 3 µM; 1.3% of 370,000 active; AID 651821; r(CAG) RNA repeat, TO-PRO-1 dye displacement fluorescence;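 active means inhibition above the plate cutoff, the mean of all test compounds on that plate plus 3 SD, cut at about 35% in these data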;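 further: 0% = DMSO alone and 100% = 100 µM mitoxantrone as full dye displacement; higher means more dye released from RNA so lower well fluorescence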
# GRIN3A LBD mod: NR3A (human) ligand-binding domain modulation; NR3A LBD differential scanning fluorimetry, Tm shift; 0% = protein alone, 100% = glycine-bound protein; Tm shift relative to glycine control, % at 25 µM; 2.5% of 340,000 active;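 active means melting temperature shift of at least 10% of the positive control shift, at one fixed dose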
# * marks the source's active call; other numbers are inactive results; i = inactive; u = inconclusive; x = not tested or not shown; + = active, no number. Shown are actives, neighbours in structure and some others; about 5.7% of the full set was active somewhere.
SMILES,Myeloid diff 2,MPTP block,FAS TE block,rCAG RNA binder,GRIN3A LBD mod
O=C(Nc1cccc(-c2cn3ccccc3n2)c1)c1cnccn1,i,-1,-4,-1,1
O=C(CC1C(=O)N(c2ccc(Cl)cc2)C(=S)N1CCc1ccncc1)Nc1ccc(F)cc1 (stereo not given),i,3,29,14,29*
COc1ccccc1NC(=O)COc1ccc(CO)cc1Cl,i,1,-1,-3,11*
CCN1CCN(CC(=O)Nc2cc3c(cc2C(C)=O)OCO3)CC1,i,-4,-7,-1,0
CC(=O)CC(c1ccccc1)S(=O)(=O)c1ccc([N+](=O)[O-])cc1 (stereo not given),+,0,-1,-2,1
CCCCCN1CC(=O)N2Cc3[nH]c4ccccc4c3C[C@H]2C1=O,i,-1,0,-4,-5
Cc1ccc(/C(N)=N/OC(=O)c2ccc3ccccc3c2)cc1,i,0,2,1,27*
O=C(N/N=C/c1ccc(OCc2ccccc2)cc1)c1cccs1,i,0,17,11,21*
CC(=O)Nc1ccc(-c2cc(-c3ccccc3)nc(-c3ccccc3)n2)cc1,i,2,14,-1,36*
CN(C)c1ccc2nc3ccc(=[N+](C)C)cc-3sc2c1,u,48,-2,33,-4
COc1ccc(Nc2ccccc2C(=O)O)cc1,i,-1,-6,-2,0
O=C(NC(=S)NNC(=O)c1cnccn1)c1ccc(Cl)cc1,+,-1,2,1,-2
Cc1cccn2cc(-c3ccc(Cl)cc3)nc12,i,-1,5,0,-364
Cc1ccc(NC(=O)N2CCC(NC(=O)c3ccco3)CC2)cc1,+,0,0,1,1
COc1cc(OC)cc(C(=O)NC(=S)Nc2ccc(NC(=O)c3ccco3)cc2)c1,i,0,-2,4,18*
Nn1c(SCC(=O)Nc2ccc3c(c2)OCCO3)nnc1-c1ccncc1,i,0,-8,-3,17*
Cc1cc(C)n(-c2nc3ccccc3nc2N2CCN(S(=O)(=O)c3ccc(F)c(C)c3)CC2)n1,i,0,27,-3,0
COc1ccc(CNc2ccc3c(c2)nc(C)n3C)cc1,i,2,-3,-4,-1
CCCCOCCCNC(=O)C[C@H]1C[C@@]2(C(=O)OCC)CCCC3=C2N(CCC3)C1=O,x,x,x,-2,x
Cc1ccccc1C(=O)Nc1ccc(N2CCN(C)CC2)nc1,+,1,-3,-3,2
COc1cc(/C=N/NC(=O)c2nnn(-c3nonc3N)c2C(C)C)ccc1O,i,0,-1,4,30*
COc1ccc(CCNC(=O)c2sc3cc(C)ccc3c2Cl)cc1,x,1,-4,1,12*
CCc1nc(N)nc(N)c1-c1ccc(N(C)Cc2ccccc2)c([N+](=O)[O-])c1,x,39,-8,-1,13*
Cn1c(/C=N/Nc2nc3ccccc3[nH]2)nc2ccccc21,i,1,-1,18,5
Nc1cc2c(cc1Cl)-c1ccccc1C2=NO,i,2,-8,14,34*
SMILES,Myeloid diff 2,MPTP block,FAS TE block,rCAG RNA binder,GRIN3A LBD mod
CCNC(=S)N(Cc1ccc(OC)cc1)C1CC(=O)N(c2ccc(OCC)cc2)C1=O (stereo not given),i,-3,45,-1,18*
COC(=O)[C@H](C)NC(=O)Nc1ccc(OC)c(OC)c1,i,-2,-5,2,2
CC(C)N1CCC1(C)C(=O)Nc1nc2ccccc2[nH]1 (stereo not given),i,-1,-4,0,x
CCC1Oc2ccccc2N(CC(=O)NC2CCCCC2C)C1=O (stereo not given),i,0,-3,-7,15*
COc1ccccc1NC(=O)COC(=O)c1cc2ccccc2cc1O,i,-2,-5,6,0
O=C(Nc1ccccc1)Nc1nnc(-c2cccs2)s1,i,23,-9,30,22*
O=C1c2ccccc2C(=O)c2c(Nc3ccc(CCO)cc3)ccc(O)c21,i,4,11,16,-10
C=CCOc1ccc(C2C(C#N)=C(N)N(N(C)C)C3=C2C(=O)CCC3)cc1 (stereo not given),i,0,-5,2,4
O=C(Cc1ccccc1)NCC(=O)OCC(=O)c1ccc(Cl)c([N+](=O)[O-])c1,i,-1,2,2,12*
Cc1cc(C)cc(NC(=S)NCc2ccc3[nH]c4c(c3c2)CCCC4)c1,i,2,9,15,17*
COc1ccc(N=Cc2oc3ccc4ccccc4c3c2O)cc1,i,0,-56,7,15*
Cc1ccnn1CC(=O)N/N=C/c1ccc([N+](=O)[O-])s1,+,1,-5,1,-1
CC/C(=N/Nc1cccc(C)c1)c1cnnc(SC)n1,i,8,-10,-2,9
CCOC(=O)C1(CCOc2ccccc2)CCN(Cc2ccc(OC)c(O)c2)CC1,i,9,-2,0,2
COc1cc2c(c(OC3OC(CO)C(O)C(O)C3O)c1)C(=O)CC(c1ccc(O)cc1)O2 (stereo not given),x,x,x,-5,x
CCn1nc(C)cc1C(=O)Sc1cccc(Cl)c1,i,-1,26,42*,4
Cc1nn(Cc2ccccc2)c(Cl)c1C(=O)OCC(=O)NC(=O)NC12CC3CC(CC(C3)C1)C2,i,17,28,2,17*
O=C(CSc1nnc(-c2ccc(Cl)cc2)n1-c1ccccc1)Nc1ccc2c(c1)OCCO2,x,x,x,4,x
CC(Cc1c[nH]c2ccccc12)NC(=O)OCCCl (stereo not given),+,-1,2,-9,-16
CN(/N=C/c1ccc(Br)o1)C1=NS(=O)(=O)c2ccccc21,i,-1,-4,2,16*
CC(C)Cn1c(N)c(C(=O)NCC2CCCO2)c2nc3ccccc3nc21 (stereo not given),+,0,9,2,-9
Cc1cc(N)c2cc(NC(=O)/C=C/c3ccccc3Cl)ccc2n1,i,15,0,x,18*
Cc1cc(C)cc(NC(=S)Nc2ccc3cn[nH]c3c2)c1,i,-2,-10,1,15*
COc1ccc(OC)c(-n2nnnc2SCC(=O)NCc2ccc3c(c2)OCO3)c1,i,0,0,-4,11*
O=C(Nc1cccc(Cl)c1)c1nc[nH]c1C(=O)NCCCNC(=O)c1[nH]cnc1C(=O)Nc1cccc(Cl)c1,i,1,4,6,23*
O=C(O)CCN1C(=O)/C(=C2\C(=O)N(Cc3ccccc3Cl)c3ccccc32)SC1=S,+,10,1,3,x
O=C(O)c1ccccc1NS(=O)(=O)c1ccc(N/N=C/c2cccc(O)c2O)c([N+](=O)[O-])c1,i,2,21,92*,32*
Cc1nc(-c2ccccc2)sc1-c1nc(-c2cccnc2)ncc1S(=O)(=O)c1ccccc1,+,0,21,x,-1
